The whole screen tested about 16,000 compounds, of which about 5,700 (36%) were called active. About 24% were inconclusive and are not listed. The list shows a part of the results. Values without a mark were called inactive. The call rests on the fitted dose curve; in most records, active means well fitted curve in the direction sought with a large enough effect; inconclusive means small, poorly fitted or top-dose-only effect, or effect the other way; inactive means no such curve, though single readings can be large or run the other way.
What follows are compounds tested against Cytochrome P450 1A2 (Homo sapiens) (UniProt P05177) (assay: Cytochrome panel assay with activity outcomes). Conditions: recombinant CYP, pro-luciferin dealkylation, luminescence, p450-cyp1a2; series mostly up to 57.1 µM; activity, negative = inhibition: at the top concentration.
Sequence of Cytochrome P450 1A2 (Homo sapiens) (P05177 whole entry, looked up): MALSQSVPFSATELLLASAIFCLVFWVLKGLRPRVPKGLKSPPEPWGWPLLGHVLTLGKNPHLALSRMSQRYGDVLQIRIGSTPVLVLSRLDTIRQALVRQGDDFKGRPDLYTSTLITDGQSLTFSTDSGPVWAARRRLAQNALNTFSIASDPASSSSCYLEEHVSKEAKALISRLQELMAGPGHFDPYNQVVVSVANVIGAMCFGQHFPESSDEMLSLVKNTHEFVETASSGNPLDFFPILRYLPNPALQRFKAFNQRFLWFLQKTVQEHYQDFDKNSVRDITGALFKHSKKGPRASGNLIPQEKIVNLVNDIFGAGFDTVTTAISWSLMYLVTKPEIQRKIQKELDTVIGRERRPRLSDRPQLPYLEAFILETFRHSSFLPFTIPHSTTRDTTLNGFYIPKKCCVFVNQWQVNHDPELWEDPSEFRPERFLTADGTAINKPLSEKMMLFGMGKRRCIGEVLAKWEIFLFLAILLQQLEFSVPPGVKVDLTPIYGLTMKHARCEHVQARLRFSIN
With `O/N=C/c1cc(Cl)ccc1OCc1cccc2ccccc12` the AC50 was 0.112 µM (active).
For `O=C(c1cccc(F)c1)N1CCC2(CCCN(c3ccc(-c4ccccc4)cc3)C2)CC1`, the AC50 was 15.8 µM (active).
`Clc1ccccc1-c1nc(NCCN2CCOCC2)c2ccccc2n1` was tested, and the AC50 was 12.6 µM (active).
`N#C/C(=C\c1cc([N+](=O)[O-])c(N2CCCCC2)cc1N1CCCCC1)c1nn(-c2ccccc2)c(N)c1C#N` was tested, and the “activity, negative = inhibition” value was -19.8%.
`Cc1ccc(OCCCC(=O)NCc2ccco2)cc1` was tested, and the AC50 was 14.1 µM (active).
For `Cc1ccc(NC(=O)N/C=C/c2ccc(Cl)cc2)cc1`, the “activity, negative = inhibition” value was -22.5%.
For `O=c1cnc2cnc(Oc3cccc(Cl)c3)nc2n1Cc1ccc(F)cc1`, the AC50 was 15.8 µM (active).
For `O=c1cc(-c2ccccc2)[nH]c2nc(Cl)ccc12`, the AC50 was 0.398 µM (active).
With `C#CCCCO/N=C1/C[C@@H](O)[C@@H](O)[C@@H]2[C@@H]3C(=O)N(C4CCCCC4)C(=O)[C@H]3CC[C@@H]12` the “activity, negative = inhibition” value was 1.04% [at 11.4 µM].
For `CC1(C)C2([N+](=O)[O-])CN3CC1([N+](=O)[O-])CN(C2)C3c1ccccc1` (stereo not drawn), the “activity, negative = inhibition” value was 15.2%.
With `O=S(=O)(N/N=C\c1cn(-c2ccccc2)nc1-c1ccccc1)c1ccccc1` the AC50 was 3.55 µM (active).
With `CCN(CC)CCOC(=O)c1c(C)n(C)c2ccc(OC)cc12` the AC50 was 1.41 µM (active).
In the case of `CC1CCCN(C/C=C/c2ccccc2[N+](=O)[O-])C1` (stereo not drawn), the AC50 is reported as 14.1 µM (active).
In the case of `COc1ccc(C(=O)Nc2cccc(OC(=O)c3ccc(C)c(C)c3)c2)cc1`, the AC50 is reported as 14.1 µM (active).
With `CN(C)Cc1ccccc1-c1ccc2ncnc(N(C)Cc3ccco3)c2c1` the AC50 was 2 µM (active).
For `CCOC(=O)c1c(-c2ccccc2)nc2c(C)cccn12`, the AC50 was 0.708 µM (active).
For `Cc1cnc(CNc2ccnc(-c3ccccc3C(F)(F)F)n2)cn1`, the AC50 was 15.8 µM (active).
For `Cc1ccc(S(=O)(=O)c2nc(S(=O)(=O)c3ccc(C)cc3)c(NCc3ccco3)s2)cc1`, the “activity, negative = inhibition” value was -0.958%.
In the case of `O=C(CN(c1ccccc1)S(=O)(=O)c1ccccc1)NCCSCc1ccco1`, the “activity, negative = inhibition” value is reported as -14.5%.
In the case of `S=C(NCc1ccco1)N1CCN(Cc2ccco2)CC1`, the “activity, negative = inhibition” value is reported as -25.8%.
For `Cc1ccc(CNC(=O)C2CCC(=O)N2C2CCCCC2)cc1` (stereo not drawn), the “activity, negative = inhibition” value was -38%.
In the case of `COC(=O)c1c(C)oc2ccc(N(C(=O)c3ccncc3)S(=O)(=O)c3ccccc3)cc12`, the AC50 is reported as 11.2 µM (active).
In the case of `c1nc(NCCN2CCOCC2)c2cc(-c3ccc4c(c3)OCO4)ccc2n1`, the AC50 is reported as 2.51 µM (active).
For `COc1ccc(CNC(=O)/C=C/c2ccc(OCCCF)cc2)cc1`, the “activity, negative = inhibition” value was -5.44%.
`COCCn1c(=O)c(-c2ccc(Cl)cc2)nc2cnc(Oc3ccccc3)nc21` was tested, and the AC50 was 0.794 µM (active).
In the case of `CC(C)(C)c1cc(/C=C(\C#N)C(N)=S)cc(C(C)(C)C)c1O`, the AC50 is reported as 12.6 µM (active).
For `O=C(O)Cc1ccc(O)c(O)c1`, the “activity, negative = inhibition” value was -11.2%.
In the case of `Nc1nc(N)nc(CCCc2nc(N)nc(N)n2)n1`, the activity, negative = inhibition is reported as -16.3% [at 11.4 µM].
For `Nc1nc(SCc2ccccc2Cl)cc(C(=O)O)n1`, the activity, negative = inhibition was 6.21% [at 2.29 µM].
For `Cc1cc(C)n(-c2nc(NC(C)C)nc(NC(C)C)n2)n1`, the AC50 was 10 µM (active).
`O=C(O)C12CC3(C(=O)O)CC(C(=O)O)(CC(C(=O)O)(C1)C3=O)C2=O` was tested, and the “activity, negative = inhibition” value was -4.32% [at 2.29 µM].
`CC(=O)OC[C@@H]1O[C@@H](O/N=C2/C[C@@H](O)[C@@H](O)[C@@H]3[C@@H]4C(=O)N(C(C)(C)C)C(=O)[C@H]4CC[C@H]23)[C@H](OC(C)=O)[C@H](OC(C)=O)[C@@H]1OC(C)=O` was tested, and the “activity, negative = inhibition” value was -2.28% [at 11.4 µM].
For `COc1ccccc1-c1cncnc1N(C)Cc1ccco1`, the AC50 was 15.8 µM (active).
In the case of `COc1cccc(-n2ccnc2SCC(=O)Nc2nccs2)c1`, the AC50 is reported as 1.26 µM (active).
In the case of `O=C(c1cc(Cl)c(=O)n(Cc2ccc(Cl)cc2)c1)N1CCOCC1`, the “activity, negative = inhibition” value is reported as -5.88%.
For `FC(F)(F)c1nnc2c(Sc3ccccc3)nc3ccc(Cl)cc3n12`, the AC50 was 0.708 µM (active).
In the case of `CC1CC(C)CN(CCCNC(=O)C2CCCN(c3nnc(N4CCCC4=O)s3)C2)C1` (stereo not drawn), the “activity, negative = inhibition” value is reported as -3.41%.
For `COc1ccccc1CNc1ccnc(-c2cccc(C#N)c2)n1`, the AC50 was 0.794 µM (active).
In the case of `O=[N+]([O-])C(/C=C(\Cl)[N+](=O)[O-])=C1N(Cc2ccc(Cl)nc2)CCN1Cc1ccc(Cl)nc1`, the “activity, negative = inhibition” value is reported as -20%.
`COc1ncc2ncc(=O)n(Cc3cccs3)c2n1` was tested, and the AC50 was 10 µM (active).
`c1cncc(CNc2ncncc2-c2cccnc2)c1` was tested, and the AC50 was 5.01 µM (active).
With `COc1cccc(-c2ccc3ncnc(Nc4ccccc4)c3c2)c1` the AC50 was 1 µM (active).
In the case of `COc1ccc(NC(=O)N2CCCC3(CCN(C(=O)c4cccc(F)c4)CC3)C2)cc1`, the “activity, negative = inhibition” value is reported as -13.1%.
With `COc1ccc2c(c1[N+](=O)[O-])CCC/C2=N/OC(=O)c1cccc2ccccc12` the AC50 was 0.794 µM (active).
`O=C(c1cnccn1)N1CCC[C@@]2(CCN(c3ccncc3)C2)C1` was tested, and the “activity, negative = inhibition” value was -10.2%.
In the case of `FC(F)(F)c1ccccc1-c1nccc(N2CCNCC2)n1`, the AC50 is reported as 10 µM (active).
For `COc1cccc(NC(=O)c2cc(-c3cccnc3)nc3c(Cl)cccc23)c1`, the AC50 was 8.91 µM (active).
With `COCC(C)NCc1cccc([N+](=O)[O-])c1` (stereo not drawn) the “activity, negative = inhibition” value was -12.9%.

Source: PubChem BioAssay AID1851 (National Center for Advancing Translational Sciences (NCATS), 2009)
On the % scale 0 is the no-effect control and ±100 the full control effect.
